Growth inhibition and condensed nuclei data for 37 compounds are collected here from PubChem BioAssay AID770 (SRMLSC, 2007).

The assay is described as follows: HT29 colon tumor cell growth inhibition, primary screen, imaging, high content imaging, 24 h, CellTiter-Glo (AID 770).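 For condensed nuclei: share of cells whose nuclear area falls below control median minus 1.5 SD.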 The conditions noted are these: HT29 cell number by imaging, at 10 µM, stronger effect = higher value; for condensed nuclei: measured here: percent cells with condensed nuclei. (In general: ATP-based viability assays read luminescence as a measure of living cells.)

The mark [1] stands for this setting: measured here: ATP CellTiter-Glo viability.

The campaign covered roughly 3,300 compounds. Fewer than 10 were called active.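 Rule for the calls: active = growth inhibition above 90% in viable cell count at a single dose; inactive = growth inhibition below 90%.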 These entries were drawn from the full list.

For the compound `CN1C2C=C3C(C#N)=C(N)C(C#N)(C#N)[C@@H](c4cccs4)C3C1CC2` (stereo partly specified), the growth inhibition was -11.2% (inactive) and the condensed nuclei came out at 3.15%. Further, the growth inhibition under setting [1] was -11.8%.
Consider `O=C(C/C(=N/O)c1ccccc1O)C(F)F`, for which the growth inhibition was -0.96% (inactive) and the condensed nuclei stood at 1.25%. Moreover, the growth inhibition under setting [1] was -14.3%.
In the same order, the values of `O=C1OC(Nc2ccc(Br)cn2)c2ccccc21` (stereo unspecified) are -21.1% (inactive), 3.37% and 2.61%.
In the same order, the values of `O=c1[nH]cnc2cc(-c3ccccc3)sc12` are 7.95% (inactive), 2.77% and 3.25%.
In the same order, the values of `CC1(C)Cc2c(sc3c2C2=NCCN2C=N3)CS1` are 8.06% (inactive), 5.47% and 0.86%.
Regarding `CCn1c(-c2ccco2)n[nH]c1=S`, the growth inhibition was 2.65% (inactive) and the condensed nuclei stood at 3.02%. Moreover, the growth inhibition under setting [1] came out at -3.63%.
Consider `CCOP(=O)(c1ccccc1)C1(C#N)CCCC1` (stereo unspecified), for which the growth inhibition is -30.7% (inactive) and the condensed nuclei is 4.43%. Further, the growth inhibition under setting [1] is -12.2%.
Taken in the same sequence, the figures for `CN(C)C(=O)COn1c(SCC(=O)N(C)C)nc2ccccc2c1=O` were 100% (active), 7.94% and -74.5%.
Taken in the same sequence, the figures for `CC(C)Cc1nc(N2CCN(C(=O)Cc3ccccc3)CC2)c(C#N)c2c1COC(C)(C)C2` were -45.4% (inactive), 0.93% and -6.01%.
In the same order, the values of `Cc1ccc(-c2nnc(OCCN3CCOCC3)c3ccccc23)cc1` are 30.1% (inactive), 3.64% and 10.1%.
With `Cc1c(C)c2cc(Cl)c(O)c(CN3CCCC(C)C3)c2oc1=O` (stereo unspecified), the growth inhibition is 25.4% (inactive) and the condensed nuclei amounted to 3.35%. Under setting [1], the growth inhibition was -6.25%.
Consider `O=C(O)CCc1cc(I)c(Oc2ccc(O)c(I)c2)c(I)c1`, for which the growth inhibition is 4.78% (inactive) and the condensed nuclei was determined as 4.44%. The growth inhibition under setting [1] turned out to be 3.12%.
Taken in the same sequence, the figures for `CC1(C)CC(=O)C=C(NCCO)C1` were 25.6% (inactive), 3.37% and 9.68%.
In the case of `N#Cc1c(NCCN)nc(NCc2ccccc2)c2c1CCN(Cc1ccccc1)C2`, the growth inhibition is 48.7% (inactive) and the condensed nuclei came out at 7.1%. Besides, the growth inhibition under setting [1] is 41.2%.
As to `CC(=O)N1CC=C2C(C#N)=C(N)C(C#N)(C#N)[C@H](c3ccoc3)[C@H]2C1`, the growth inhibition is 6.78% (inactive) and the condensed nuclei is 3.16%. Besides, the growth inhibition under setting [1] is -12.8%.
Regarding `Cc1cc(=O)oc(C)c1C(=O)Nc1cccc2nonc12`, the growth inhibition was 38% (inactive) and the condensed nuclei turned out to be 3.32%. The growth inhibition under setting [1] is 7.72%.
In the same order, the values of `CC(C)c1cc(NCCCN2CCOCC2)n2c(nc3ccccc32)c1C#N` are -4.17% (inactive), 5.23% and -7.5%.
Consider `CCOC(=O)c1cc(CC)sc1NC(=O)C1CC1`, for which the growth inhibition was -8.79% (inactive) and the condensed nuclei turned out to be 2.27%. For the same compound, the growth inhibition under setting [1] is -9.23%.
Taken in the same sequence, the figures for `CCN(CC)c1ccc2cc(C(=O)Nc3ccccn3)c(=O)oc2c1` were 6.44% (inactive), 2.75% and -4.18%.
In the same order, the values of `CC1(C)Cc2c(c(-c3ccccc3Cl)[nH]c(=O)c2C#N)CO1` are -42.2% (inactive), 1.85% and -17.5%.
Turning to `Cc1cc(C)n(-c2ncnc3sc(C)c(C)c23)n1`, the growth inhibition is -10.3% (inactive) and the condensed nuclei turned out to be 1.35%. Also, the growth inhibition under setting [1] was 2.85%.
Taken in the same sequence, the figures for `CC1(C)CC(N(Cc2ccco2)C(=O)Cc2ccccc2)CCO1` (stereo unspecified) were 12.6% (inactive), 2.03% and 0.11%.
Taken in the same sequence, the figures for `COc1cc(-c2cc(C(F)(F)F)n3ncc(C(=O)O)c3n2)cc(OC)c1OC` were -25.6% (inactive), 2.49% and -14.3%.
Taken in the same sequence, the figures for `COc1cccc(C2/C(=C(\O)c3ccc4c(c3)OCCO4)C(=O)C(=O)N2CCN(C)C)c1` (stereo unspecified) were 2.52% (inactive), 1.83% and -0.26%.
As for `CCCOc1ccc(Cc2nn[nH]n2)cc1`, the growth inhibition is 36.3% (inactive) and the condensed nuclei was found to be 4.59%. Further, the growth inhibition under setting [1] amounted to 4.03%.
In the same order, the values of `COc1ccc(OC)c(C2/C(=C(/O)c3ccccc3)C(=O)C(=O)N2Cc2ccco2)c1` (stereo unspecified) are 11.9% (inactive), 4.83% and -6.75%.
Turning to `C1CCC(C(CC2CCCCN2)C2CCCCC2)CC1` (stereo unspecified), the growth inhibition was 99.3% (active) and the condensed nuclei turned out to be 30.1%. For the same compound, the growth inhibition under setting [1] is 97.5%.
Taken in the same sequence, the figures for `Cn1c(=O)c2c3c(sc2n2c(SCC(N)=O)nnc12)CC(C(C)(C)C)CC3` (stereo unspecified) were -4.56% (inactive), 3.87% and -15.8%.
Take `Cn1c(=O)c2c(nc(Br)n2CCSc2ncccn2)n(C)c1=O`: the growth inhibition is 17.9% (inactive) and the condensed nuclei worked out at 1.48%. Further, the growth inhibition under setting [1] was 6.9%.
With `COCCOC(=O)C1=C(C)OC(N)=C(C#N)C1c1ccco1` (stereo unspecified), the growth inhibition was 13.2% (inactive) and the condensed nuclei came out at 3.33%. Moreover, under setting [1], the growth inhibition came out at 1.7%.
Consider `O=C(NCCN1CCCCC1)c1ccc(=O)oc1`, for which the growth inhibition is -6.93% (inactive) and the condensed nuclei is 2.43%. The growth inhibition under setting [1] came out at -12.9%.
Turning to `N#CC(C(=O)NC1CC1)c1nc2ccccc2nc1N1CCN(C/C=C/c2ccccc2)CC1` (stereo unspecified), the growth inhibition was -33.2% (inactive) and the condensed nuclei was found to be 1.95%. Besides, the growth inhibition under setting [1] turned out to be -7.38%.
Consider `CC(C)CC(C(=O)O)C(C)CC(=O)Nc1ccn(-c2ccccc2)n1` (stereo unspecified), for which the growth inhibition was 23.8% (inactive) and the condensed nuclei is 6.12%. Moreover, the growth inhibition under setting [1] is -0.54%.
As to `CCc1cc(=O)oc2c(CN3CCN(C)CC3)c(O)c(Cl)cc12`, the growth inhibition is 52.2% (inactive) and the condensed nuclei was 4.11%. Also, under setting [1], the growth inhibition is -8.76%.
In the same order, the values of `O=C(NCc1ccccc1)c1ccc(=O)[nH]n1` are -5.75% (inactive), 3.79% and -8.23%.
In the same order, the values of `OCCN1CCN(CCCN2c3ccccc3Sc3ccc(C(F)(F)F)cc32)CC1` are 89% (inactive), 12.9% and 59.7%.
Taken in the same sequence, the figures for `CC(C)CSc1nc(N2CCOCC2)c2c(c1C#N)CC(C)(C)SC2` were -12.2% (inactive), 2.93% and 13.9%.
